TPT1 inh = C. albicans TPT1 enzyme inhibition | recombinant caTPT1, FP RNA substrate dephosphorylation | inhibition, % at 5 µM | 300,000 tested, 0.81% active;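 active = inhibition above the mean of all tested compounds plus 3 SD, set per screening campaign, cut at about 24% in these data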
Fh CTSL1 inh = blocks F. hepatica cathepsin L1 in PFM18AAP counter-screen; inhibition, % at 5.96 µM; 300,000 tested, 0.49% active; recombinant F. hepatica cathepsin L1, Z-Leu-Arg-MCA fluorescence;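 active = inhibition above the mean of all tested compounds plus 3 SD, set per screening campaign, cut at about 17% in these data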
Rpn11 block = Rpn11 (human) deubiquitinase inhibition; O00487; human 26S proteasome, Ub4-pepOG fluorescence polarization; 20S core pre-blocked with epoxomicin; inhibition, % at 20 µM; 360,000 tested, 0.59% active; AID 588493;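 active = inhibition at 20 µM, scaled to each plate's controls, above about 33%, limit read from the data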
CendR NRP1 mod = alters CendR peptide binding to human NRP-1. O14786. FAM-RPARPAR peptide binding to NRP-1, fluorescence polarization. inhibition, % at 25 µM. 360,000 tested, 0.85% active. AID 602438;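 active = inhibition or corrected inhibition above about 18%, plus a signal ratio from 0.5 to 1.5, limit read from the data, passing the limit was not always enough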
PHOSPHO1 block = PHOSPHO1 (human) inhibition; recombinant PHOSPHO1, absorbance phosphatase assay; 290,000 tested, 1.1% active; inhibition, % at 13.3 µM; in the data active = inhibition above about 60%
HNF4A DNA FP = change in binding of human HNF4 alpha to DNA. 360,000 tested, 0.3% active. activity change, % at 10 µM. HNF4a-FITC DNA binding, fluorescence polarization, 1 h. P41235; in the data active = activity change above about 30%, passing the limit was not always enough
Target sequence (P41235 whole entry, looked up): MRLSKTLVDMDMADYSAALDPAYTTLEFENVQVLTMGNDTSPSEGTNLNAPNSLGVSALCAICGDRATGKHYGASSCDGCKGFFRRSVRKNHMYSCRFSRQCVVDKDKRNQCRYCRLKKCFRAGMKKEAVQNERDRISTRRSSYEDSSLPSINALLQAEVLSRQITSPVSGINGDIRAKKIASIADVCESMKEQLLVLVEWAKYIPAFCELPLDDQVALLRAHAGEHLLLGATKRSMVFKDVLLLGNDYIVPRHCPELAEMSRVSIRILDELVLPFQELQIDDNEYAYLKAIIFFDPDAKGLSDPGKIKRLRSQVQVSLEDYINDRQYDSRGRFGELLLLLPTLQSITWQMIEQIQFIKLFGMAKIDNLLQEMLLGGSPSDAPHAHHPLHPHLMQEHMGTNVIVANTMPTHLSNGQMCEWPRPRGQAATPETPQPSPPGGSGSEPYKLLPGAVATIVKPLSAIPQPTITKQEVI
Each line names hits and unclear results; the compound was inactive in the other large screens; ! = repeats disagree. Shown are actives, neighbours in structure and some others; about 3.3% of the full set was active somewhere.

CC12C=CC(=O)C=C1CC(O)C1C2CCC2(C)C1CCC2(C)O (configuration not stated)	none (no result: TPT1 inh, Fh CTSL1 inh, PHOSPHO1 block)
CC(C)[C@@]1(NC(=O)[C@@H]2C=C3c4cccc5[nH]cc(c45)C[C@H]3N(C)C2)O[C@@]2(O)[C@@H]3CCCN3C(=O)[C@H](Cc3ccccc3)N2C1=O	none (no result: TPT1 inh, Fh CTSL1 inh, Rpn11 block, CendR NRP1 mod, HNF4A DNA FP)
O=C1NC(=O)N(c2cccc(Cl)c2)C(=O)/C1=C\c1ccc(Sc2nc3ccccc3[nH]2)o1	Rpn11 block 58
CN(C)CCN(C(=O)COc1ccc(Cl)cc1)c1nc2cc3c(cc2s1)OCO3	PHOSPHO1 block 63
O=C1CC(=O)N(Cc2ccccc2)C(=O)N1Cc1ccccc1	HNF4A DNA FP 52 (not shown: TPT1 inh, Fh CTSL1 inh, Rpn11 block, PHOSPHO1 block)
CC(C)[C@H]1C(=O)N2CCC[C@H]2[C@]2(O)O[C@](NC(=O)[C@@H]3C=C4c5cccc6[nH]cc(c56)C[C@H]4N(C)C3)(C(C)C)C(=O)N12	Fh CTSL1 inh 36
CCOc1cccc(OCC)c2c(C)[n+](CC3CCCO3)c(C)c1-2 (configuration not stated)	PHOSPHO1 block 95
O=c1c2ccccc2nc(-c2ccco2)n1-c1ccccn1	CendR NRP1 mod 32
CC(C)(C)C(=O)O[C@H]1CC[C@@]2(C)C(=CC(=O)C3C2CC[C@]2(C)C(=O)[C@H](O)CC32)C1 (some centres not stated)	none (no result: TPT1 inh, Fh CTSL1 inh, PHOSPHO1 block)
Cc1ccc(CNC2=NCCS2)cc1	none
Cc1cc(Cl)ccc1OCC(=O)O	none
CCOC(=O)/C(CCCN(CC)CC)=N\O	PHOSPHO1 block 95
CC(C)C[C@H]1C(=O)N2CCCC2[C@]2(O)O[C@](NC(=O)[C@@H]3C=C4c5cccc6[nH]cc(c56)CC4N(C)C3)(C(C)C)C(=O)N12 (some centres not stated)	Fh CTSL1 inh 31
O=C1CC(=O)N(Cc2ccccc2)C(=O)N1	none (no result: TPT1 inh, Fh CTSL1 inh, PHOSPHO1 block)
COC(=O)C1=C(c2cccc(C#N)c2)C[C@@H]2CC[C@H]1N2C(=O)N1CCC(O)CC1	CendR NRP1 mod 25 (no result: TPT1 inh, Fh CTSL1 inh, PHOSPHO1 block)
O=C(c1ccc2nc(-c3ccco3)c(-c3ccco3)nc2c1)N1CCC2(CC1)OCCO2	Fh CTSL1 inh 17
CC(=O)OC1CC[C@]2(C#N)[C@H]3CC[C@]4(C)[C@H](C5C=CC(=O)O5)CCC4(O)C3CCC2(O)C1 (some centres not stated)	CendR NRP1 mod 22
COc1ccc(CN2Cc3cnnn3-c3ccccc3C2C)cc1 (configuration not stated)	none (no result: TPT1 inh, Fh CTSL1 inh, PHOSPHO1 block)
FC(F)(F)c1ccc(CNCCc2ccc3c(c2)OCO3)cc1	none
C=CCN1C(=O)/C(=C/c2cccs2)C(=O)NC1=S	none
Cc1ccc(-c2cc(-c3ccccc3)cc(-c3ccccc3)[n+]2-c2ccccc2C(=O)O)cc1	CendR NRP1 mod 26 (no result: PHOSPHO1 block)
Cc1ccc(C2(O)CCN3CCCCC32)cc1 (configuration not stated)	CendR NRP1 mod 29
Cn1ccnc1P(=S)(c1nccn1C)N1CCOCC1	PHOSPHO1 block 76
CN1C[C@H](CO)C=C2c3cccc4[nH]cc(c34)C[C@H]21	CendR NRP1 mod 46
CN(C(=O)COC(=O)c1cn(C)c2ccccc12)C1CCCCC1	none (no result: TPT1 inh, Fh CTSL1 inh, PHOSPHO1 block)
CC(C)NC1C2CCC(CC2)C1(O)c1ccc(Cl)c(Cl)c1 (configuration not stated)	none (no result: TPT1 inh, Fh CTSL1 inh, PHOSPHO1 block)
CCC(c1ccc(C)cc1)N1C(=O)C2C3CCC(O3)C2C1=O (configuration not stated)	none (no result: TPT1 inh, Fh CTSL1 inh, PHOSPHO1 block)
CCC1C2CC3C4N(C)c5ccccc5C45CC(C2C5O)N3C1O (configuration not stated)	none (no result: TPT1 inh, Fh CTSL1 inh, PHOSPHO1 block)
Cc1nc2c(c(C)nn2-c2ccccc2)c(C)c1CCC(=O)N1CCC2(CC1)OCCO2	CendR NRP1 mod 51
c1ccc(CNC2=NCCS2)cc1	CendR NRP1 mod 21
CC1C(=O)OC2CCN3CC4OC4(COC(=O)C(C)(O)C1(C)O)C23 (configuration not stated)	CendR NRP1 mod 26 (no result: TPT1 inh, Fh CTSL1 inh, PHOSPHO1 block)
O=S(=O)(c1cc(Cl)cc(Cl)c1)N1Cc2cc(-c3ccccc3)ccc2-n2nncc2C1	CendR NRP1 mod 23 (no result: TPT1 inh, Fh CTSL1 inh, PHOSPHO1 block)
COC(=O)C1C2CC[C@@H](CC1OC(=O)c1ccccc1)N2 (some centres not stated)	none (no result: TPT1 inh, Fh CTSL1 inh, PHOSPHO1 block)
C=C(C)CSc1nnc([C@@H](N)Cc2c[nH]c3ccccc23)o1	PHOSPHO1 block 89
CC(C)[C@@]1(NC(=O)[C@@H]2C[C@@H]3c4cccc5[nH]cc(c45)C[C@H]3N(C)C2)O[C@@]2(O)[C@@H]3CCCN3C(=O)[C@H](Cc3ccccc3)N2C1=O	none
CCOc1ccc(-n2c(-c3cccs3)nc3ccccc3c2=O)cc1	none
NC(Cc1cc(O)c(O)cc1O)C(=O)O (configuration not stated)	TPT1 inh 31 (no result: Rpn11 block, CendR NRP1 mod, PHOSPHO1 block, HNF4A DNA FP)
N[C@@H](Cc1c[nH]c2ccccc12)c1nnc(SCc2ccc(F)cc2)o1	PHOSPHO1 block 62 (no result: TPT1 inh, Fh CTSL1 inh)

Screens (PubChem)
